Reference: PMC12431657, “Discovery and mechanistic insights of dibenzoylmethane as a broad spectrum inhibitor of coronavirus” (PLOS Pathogens, 2025)
Where two headings read alike, the source gives them in different places. Screen size: about 3,300 compounds; about 95 (3%) showed an effect of 50% or more. Shown is part of a subset that was picked to be rich in strong results. Peptide text beside a SMILES is read from it.

System: HCoV-229E
Parameters: species or system Huh-7; HTS, protection from HCoV-229E induced cell death, luminescent cell viability (CellCounting-Lite 2.0), inhibition rate
Conditions: 24 h post infection, 1 h compound pre-incubation, 10 µM, inhibitor

| Structure (SMILES) | 229E Inhibition rate [%] | 229E Inhibition rate (229E Inhibition rate, 24 h) [%] |
| --- | --- | --- |
| C=C(C)[C@@H]1CC[C@]2(C(=O)O[C@@H]3O[C@H](CO[C@@H]4O[C@H](CO)[C@@H](O[C@@H]5O[C@@H](C)[C@H](O)[C@@H](O)[C@H]5O)[C@H](O)[C@H]4O)[C@@H](O)[C@H](O)[C@H]3O)CC[C@]3(C)[C@H](CC[C@@H]4[C@@]5(C)CC[C@H](O[C@@H]6OC[C@H](O)[C@H](O)[C@H]6O[C@@H]6O[C@@H](C)[C@H](O)[C@@H](O)[C@H]6O)[C@@](C)(CO)[C@@H]5CC[C@]43C)[C@@H]12 [Pulchinenoside C] | 12.2 | – |
| C=C1C(=O)O[C@@H]2C[C@@]3(C)CCCC(=C)[C@@H]3C[C@H]12 [Isoalantolactone] | 20.6 | – |
| C[C@@H]1C[C@H]2OC(=O)[C@@]3(C)CCC[C@@](C)([C@@H]23)[C@@]1(O)CCc1ccoc1 [Marrubiin] | 59.8 | – |
| CC1=C2C(=O)O[C@@H](c3ccoc3)[C@]2(C)CCC1 [Fraxinellone] | 13.5 | – |
| C[C@@H](O)[C@@H](C)O [2,3-Butanediol] | – | 20.3 |
| O=C(CCCCCCCCc1ccc(O)c(O)c1)c1c(O)cccc1O [Malabaricone C] | 42.8 | – |
| O=c1c(-c2ccc(O)cc2)coc2cc(O)cc(O)c12 [Genistein] | 17.6 | – |
| CC(C)=CCc1c(-c2ccc(O)cc2O)oc2c(CC=C(C)C)c(O)cc(O)c2c1=O [Mulberrin] | 20.6 | – |
| CC(C)=CCc1cc(-c2coc3cc(O)cc(O)c3c2=O)cc(O)c1O [Glycyrrhisoflavone] | 62.7 | – |
| CC(C)=CCc1c(O)cc(O)c2c(=O)c(-c3ccc(O)cc3)coc12 [Lupiwighteone] | 63.8 | – |
| CC(C)=CCc1c(O)cc(O)c2c(=O)cc(-c3ccc(O)cc3)oc12 [Licoflavone C] | 28.1 | – |
| CC(C)=CCc1c(O)ccc(-c2coc3cc(O)cc(O)c3c2=O)c1O [Licoisoflavone A] | 0 | – |
| COc1cc2c(cc1OC)-c1cc3ccc4c(c3c(=O)n1CC2)OCO4 [8-Oxoepiberberine] | 17.9 | – |
| O=C(O)C1CCCCN1O (stereo not shown) [N-Hydroxypipecolic acid] | 19 | – |
| COC(=O)[C@@]1(C)CC[C@]2(C(=O)O)CC[C@]3(C)C(=CC[C@@H]4[C@@]5(C)C[C@H](O)[C@H](O)[C@@](C)(CO)[C@@H]5CC[C@]43C)[C@@H]2C1 [Phytolaccagenin] | 22.3 | – |
| CSCC[C@H](NC(=O)[C@H](CC(C)C)NC(=O)CNC(=O)[C@H](Cc1ccccc1)NC(=O)[C@H](Cc1ccccc1)NC(=O)[C@H](CCC(N)=O)NC(=O)[C@H](CCC(N)=O)NC(=O)[C@@H]1CCCN1C(=O)[C@H](CCCCN)NC(=O)[C@@H]1CCCN1C(=O)[C@@H](N)CCCN=C(N)N)C(N)=O [Substance P] | 0 | – |
| CC[C@H](C)[C@H](N)C(=O)N[C@@H](C)C(=O)N[C@@H](CCCN=C(N)N)C(=O)N[C@@H](CCCN=C(N)N)C(=O)N[C@@H](Cc1cnc[nH]1)C(=O)N1CCC[C@H]1C(=O)N[C@@H](Cc1ccc(O)cc1)C(=O)N[C@@H](Cc1ccccc1)C(=O)N[C@@H](CC(C)C)C(=O)O [Kinetensin] (H-IARRHPYFL-OH) | 56.1 | – |
| CC(C)[C@H](NC(=O)[C@H](CC(=O)O)NC(=O)[C@H](CCCCN)NC(=O)[C@@H](N)CCCN=C(N)N)C(=O)N[C@@H](Cc1ccc(O)cc1)C(=O)O [Thymopentin] (H-RKDVY-OH) | – | 21.6 |
| N[C@H](CC(=O)O)C(=O)O [(-)-Aspartic acid] | 9.6 | – |
| Cc1c(N)nc([C@H](CC(N)=O)NC[C@H](N)C(N)=O)nc1C(=O)N[C@H](C(=O)N[C@H](C)[C@@H](O)[C@H](C)C(=O)N[C@H](C(=O)NCCc1nc(-c2nc(C(=O)NCCC[S+](C)C)cs2)cs1)[C@@H](C)O)[C@@H](O[C@@H]1O[C@@H](CO)[C@@H](O)[C@H](O)[C@@H]1O[C@H]1O[C@H](CO)[C@@H](O)[C@H](OC(N)=O)[C@@H]1O)c1cnc[nH]1 [Bleomycin (sulfate)] | 12.9 | – |
| CC(C)=CCC[C@H](C)CC=O [(S)-(-)-Citronellal] | 6.7 | – |
| C[C@@H]1CC[C@@]2(OC1)O[C@H]1C[C@H]3[C@@H]4CC=C5C[C@@H](O)C[C@@H](O[C@@H]6O[C@H](C)[C@H](O)[C@H](O[C@@H]7OC[C@@H](O)[C@H](O)[C@H]7O)[C@H]6O[C@@H]6O[C@H](CO)[C@@H](O)[C@H](O)[C@H]6O)[C@]5(C)[C@H]4CC[C@]3(C)[C@H]1[C@@H]2C [Saponin C, from Liriope muscari] | 0 | – |
| C[C@@H]1CC[C@@]2(OC1)O[C@H]1C[C@H]3[C@@H]4CC=C5C[C@@H](O)C[C@@H](O[C@@H]6O[C@H](C)[C@H](O)[C@H](O[C@@H]7OC[C@@H](O)[C@H](O)[C@H]7O)[C@H]6O[C@@H]6O[C@@H](C)[C@H](O)[C@@H](O)[C@H]6O)[C@]5(C)[C@H]4CC[C@]3(C)[C@H]1[C@@H]2C [Ophiopogonin D'] | – | 6.6 |
| C[C@@H]1CC[C@@]2(OC1)O[C@H]1C[C@H]3[C@@H]4CC=C5C[C@@H](O)C[C@@H](O[C@@H]6O[C@H](C)[C@H](O)[C@H](O[C@@H]7OC[C@@H](O)[C@H](O)[C@H]7O)[C@H]6O[C@@H]6O[C@@H](C)[C@H](O)[C@@H](O)[C@H]6O)[C@]5(C)[C@H]4CC[C@]3(C)[C@H]1[C@@H]2C [Ophiopogonin D] | – | 50.3 |
| CCC(C)(O)C(=O)O (stereo not shown) [2-Hydroxy-2-methylbutanoic acid] | 0 | – |
| C[C@@H]1O[C@@H](OC[C@H]2O[C@@H](Oc3c(-c4ccc(OCCO)c(OCCO)c4)oc4cc(OCCO)cc(O)c4c3=O)[C@H](O)[C@@H](O)[C@@H]2O)[C@H](O)[C@H](O)[C@H]1O [Troxerutin] | 50.2 | – |

| Structure (SMILES) | 229E Inhibition rate [%] | 229E Inhibition rate (229E Inhibition rate, 24 h) [%] |
| --- | --- | --- |
| COc1cc(O)c2c(=O)c(O[C@@H]3O[C@H](CO[C@@H]4O[C@@H](C)[C@H](O)[C@@H](O)[C@H]4O)[C@@H](O)[C@H](O)[C@H]3O)c(-c3ccc(OC)c(O)c3)oc2c1 [Ombuoside] | 41.9 | – |
| C[C@@H]1O[C@@H](OC[C@H]2O[C@@H](Oc3c(-c4ccc(O)cc4)oc4cc(O[C@@H]5O[C@@H](C)[C@H](O)[C@@H](O)[C@H]5O)cc(O)c4c3=O)[C@H](O)[C@@H](O)[C@H]2O)[C@H](O)[C@H](O)[C@H]1O [Robinin] | 8.6 | – |
| O=C1CCNC(=O)N1 [Dihydrouracil] | 0 | – |
| COc1c(O)cc2oc3cc4c(c(O)c3c(=O)c2c1CC=C(C)C)CCC(C)(C)O4 [3-Isomangostin] | 11.6 | – |
| N[C@H](CS)C(=O)O [D-Cysteine] | 6.6 | – |
| O=C[C@H](O)[C@@H](O)[C@H](O)[C@H](O)C(=O)O [D-Glucuronic acid] | 57.5 | – |
| O=C(O)[C@@H](O)[C@H](O)[C@H](O)[C@@H](O)C(=O)O [Mucic acid] | 0 | – |
| O=C[C@H](O)[C@@H](O)[C@@H](O)[C@H](O)C(=O)O [D-Galacturonic acid (hydrate)] | 6.7 | – |
| CC(C)=CCc1c(O)cc2c(c1O)C(=O)C[C@@H](c1ccc(O)cc1)O2 [(2S)-6-Prenylnaringenin] | 22.5 | – |
| CC[C@]12C=CCN3CC[C@]4(C(=C(C(=O)OC)C1)Nc1ccccc14)[C@@H]32 [Tabersonine] | 0 | – |
| O=C(O)CCC(=O)OC[C@@H](NC(=O)C(Cl)Cl)[C@H](O)c1ccc([N+](=O)[O-])cc1 [Chloramphenicol succinate (sodium)] | 54 | – |
| COC(=O)[C@]1(O)C[C@@H](O)[C@@H](O)[C@H](OC(=O)/C=C/c2ccc(O)c(O)c2)C1 [3-O-Caffeoylquinic acid methyl ester] | 24.2 | – |
| COc1cc(CCC(=O)O)cc(OC)c1OC [3-(3,4,5-Trimethoxyphenyl)propanoic acid] | 55.1 | – |
| COc1cc(CCC(=O)O)ccc1O [Dihydroferulic acid] | 28.8 | – |
| COc1cc(C(=O)O)cc(OC)c1OC [3,4,5-Trimethoxybenzoic acid] | 11.2 | – |
| C[C@H](CCC(=O)O)[C@H]1CC[C@H]2[C@@H]3[C@H](O)C[C@@H]4CC(=O)CC[C@]4(C)[C@H]3C[C@H](O)[C@]12C [3-Oxocholic acid] | 4.2 | – |
| CC[C@H](CC[C@@H](C)[C@H]1CC[C@H]2[C@@H]3CC[C@H]4C[C@@H](O)CC[C@]4(C)[C@H]3CC[C@]12C)C(C)C [Stigmastanol] | 12.4 | – |
| O=c1cc(-c2ccc(O)cc2)oc2cc(O)c([C@@H]3O[C@H](CO)[C@@H](O)[C@H](O)[C@H]3O[C@@H]3O[C@H](CO)[C@@H](O)[C@H](O)[C@H]3O)c(O)c12 [Meloside A] | 56.2 | – |
| COc1cc2oc(-c3ccc(O)cc3)cc(=O)c2c(O)c1[C@@H]1O[C@H](CO)[C@@H](O)[C@H](O)[C@H]1O[C@@H]1O[C@H](CO)[C@@H](O)[C@H](O)[C@H]1O [Spinosin] | 16.9 | – |
| O=c1cc(-c2ccc(O)c(O)c2)oc2c([C@@H]3O[C@H](CO)[C@@H](O)[C@H](O)[C@H]3O)c(O)cc(O)c12 [Orientin] | 55 | – |
| O=c1cc(-c2ccc(O)c(O)c2)oc2cc(O)c([C@@H]3O[C@H](CO)[C@@H](O)[C@H](O)[C@H]3O)c(O)c12 [Isoorientin] | 51.3 | – |
| O=c1cc(-c2ccc(O)cc2)oc2cc(O)c([C@@H]3O[C@H](CO)[C@@H](O)[C@H](O)[C@H]3O[C@@H]3OC[C@H](O)[C@H](O)[C@H]3O)c(O)c12 [Isovitexin 2''-O-arabinoside] | 22.1 | – |
| O=c1cc(-c2ccc(O)c(O)c2)oc2c([C@@H]3O[C@H](CO)[C@@H](O)[C@H](O)[C@H]3O[C@H]3O[C@@H](CO)[C@@H](O)[C@@H](O)[C@@H]3O)c(O)cc(O)c12 [2"-O-beta-L-galactopyranosylorientin] | 6.8 | – |
| O=c1cc(-c2ccc(O)c(O)c2)oc2cc(O[C@@H]3O[C@H](CO)[C@@H](O)[C@H](O)[C@H]3O)c(O)c(O)c12 [6-Hydroxyluteolin 7-glucoside] | 5.1 | – |
| O=c1cc(-c2ccc(O)cc2)oc2cc(O)c([C@@H]3O[C@H](CO)[C@@H](O)[C@H](O)[C@H]3O)c(O)c12 [Isovitexin] | 21 | – |
| O=c1cc(-c2ccc(O)cc2)oc2c([C@@H]3O[C@H](CO)[C@@H](O[C@@H]4O[C@H](CO)[C@@H](O)[C@H](O)[C@H]4O)[C@H](O)[C@H]3O)c(O)cc(O)c12 [4”-O-Glucosylvitexin] | 19 | – |
